From PubChem BioAssay AID445 (National Center for Advancing Translational Sciences (NCATS), 2006)
Among all 110,000 compounds or so, about 40 (0.04%) were called active. Roughly 22% stayed inconclusive and do not appear here. This is one part of a sample in which actives are shown more often than they occur. Calls follow the shape of the dose curve; as a rule, active = well fitted curve in the direction sought with a large enough effect in the signal ratio (not every such curve was filed as active); inconclusive = small, poorly fitted or top-dose-only effect, or a change in a side signal; inactive = flat fitted curve, though single readings scatter; the % refers to the signal ratio.

test: IkB Signaling; settings: ABC-DLBCL IkBa-CBG/CBR dual luciferase ratio, 4 h; series mostly up to 57.1 µM
Text: NIH Molecular Libraries Screening Centers Network [MLSCN]
NIH Chemical Genomics Center [NCGC]
Nuclear factor kappa-B (NF-kappa-B) plays an important role in normal B cell development and survival. Diffuse large B cell lymphoma (DLBCL) is the most commonly observed type of non-Hodgkin's lymphoma. Gene expression analysis has identified an activated B cell-like subtype of DLBCL (ABC-DLBCL) which expresses known NF-kappa-B target genes. […] However, targets upstream of IKK have been largely unexplored and so nodes upstream of IKK in the NF-kappa-B pathway remain untested due to the lack of chemical probes.
A cell-sensor assay for I-kappa-B-alpha stabilization was developed with NIH investigator Dr. R. Eric Davis in Dr. Louis M. Staudt's laboratory. The assay uses green (CBG68) and red (CBR) emitting beetle luciferases [Chroma-Glo(TM) developed by Promega Corp.] where the green luciferase is fused to I-kappa-B-alpha and the red luciferase is present in its native state. Both luciferase genes are stably present in the OCI-Ly3 human ABC DLBCL cell line, but their expression is under the control of tetracycline-inducible promoters. Following the addition of doxycycline to induce expression of the luciferases, the green luminescence in control cultures rises only slowly because the CBG fusion partner I-kappa-B-alpha is targeted by IKK activity for rapid degradation. In contrast, green luminescence rises rapidly in the presence of proteasome inhibitors or IKK inhibitors. The rise in red luminescence of CBR is not affected by proteasome or IKK inhibitors, and serves as normalization for cell number and nonspecific effects. Compounds were screened as a concentration-titration series that ranged from 57 uM to 0.7 nM.
NCGC Assay Protocol Summary:
Cells were seeded in 1536-well plates at 5000 cells/3ul in IMDM medium containing 0.5% FBS, w/o phenol red, L-glutamine, 25 mM HEPES, 3 mg/ml sodium bicarbonate. After centrifugation for 1 min. at 1000 rpm, 23 nl of compounds or DMSO were delivered to each well using a pin tool. Then 1ul 80ng/ml doxycycline was dispensed into white solid 1536-well plates and the plates were incubated at 37C/5% C02 in a cell incubator for 4 hrs. Then 4 ul Chroma-Glo luminescent substrate mix (Promega) was added to each well. The plate was incubated at R.T. for 10-15 min. The plates were measured on a ViewLux plate reader for green luminescence (540/20 nm filter) and red luminescence (618/8 nm filter). The green and red luminescent signals were corrected for red and green luminescence filter overlap using previously determined filter calibration constants (determined using the procedure outlined in the Promega Technical Manual). The %Activity was determined from the ratio of corrected green/red luminescent values. Green luminescent and ratio %Activity was determined by normalizing to the difference in signal between basal cells (0% Activity) and cells incubated with 10 uM of the proteasome inhibitor MG-132 (100% Activity). Red luminescent %Activity was normalized to the difference between red luminesence in basal cells (0%Activity) and zero luminescence (-100% Activity).
Concentration-response curves were fitted to the signals arising from the green luminescence (I-kappa-B-alpha-luciferase fusion; IkB-luc) and the red luminescence (unfused luciferase; luc) as well as the calculated ratio. The concentration-effect curves were then classified based on curve quality (r2), response magnitude and degree of measured activity. Compounds were then categorized based on their concentration-response curves for all three datasets (Ikb-luc, luc and ratio).
Keywords: IKK, I-kappa-B, IkB, IkBa, cytotoxicity, luminescence, MLSMR, MLSCN, NIH Roadmap, qHTS, NCGC

Potency, inactive:
COc1ccccc1Cc1nc2ccccc2nc1SCC(=O)N1CCCc2ccccc21
CCOC(=O)c1c(C)[nH]c(C)c1S(=O)(=O)N(C)CC(=O)N1CCN(c2ccccc2)CC1
O=C(NCCc1ccccc1)c1ccc2c(c1)N(Cc1ccccc1)C(=O)c1ccccc1S2(=O)=O
Cc1ccc(S(=O)(=O)c2nnn3c2nc(N2CCN(c4ccccc4F)CC2)c2cc(Cl)ccc23)cc1C
COCC(C)NS(=O)(=O)c1ccc(N2CCCCS2(=O)=O)cc1 (configuration not stated)
O=C1Cc2cc(S(=O)(=O)Nc3ccc(OC(F)(F)F)cc3)cc3c2N1CCC3
Cc1cccc(NC(=O)CSc2nc3c([nH]c4ccccc43)c(=O)n2-c2cc(C)cc(C)c2)c1
Cc1ccc2nc(-c3ccc(C)c(NC(=O)Cc4ccccc4)c3)oc2c1
COC(=O)c1cc2occc2n1Cc1nc(-c2ccccc2C)oc1C
O=C(NC1CC(=O)N(c2ccc(F)cc2)C1)c1cccs1 (configuration not stated)
O=C1CC(c2nnc(Cc3ccc(Cl)cc3)o2)CN1c1ccccc1 (configuration not stated)
CCOc1ccc(NC(=O)Cn2c(C)ccc(C#N)c2=O)cc1
O=C(NCCCO)c1nn(-c2ccc(Cl)cc2)nc1CO
Cc1cc(C)cc(OCC(=O)Nc2c(C(=O)c3ccccc3)oc3ccccc23)c1
CCc1nn(CC(=O)Nc2cc(C)cc(C)c2)c(=O)c2cc3sccc3n12
COc1ccc(C)cc1NC(=O)C(=O)NCCc1sc(-c2cccc(C)c2)nc1C
CCCCN(CC)CCCNC(=O)c1nn(C)c2c1CSc1ccccc1-2
CCCNC(=O)CCn1nc(-c2ccccc2)c2ccccc2c1=O
COc1ccc(CNS(=O)(=O)c2ccc(-c3cnc(C4CC4)o3)cc2)cc1
CCC(=O)N1CCc2cc(CNC(=O)Nc3ccccc3Cl)ccc21
O=C(Nc1ccc(-c2nc3cc(NC(=O)c4ccccc4Cl)ccc3o2)cc1)c1ccccc1Cl
Cc1ccc(F)cc1S(=O)(=O)N1CCC(c2nc3ccccc3s2)CC1
Cc1cccc(NC(=O)CSc2nc3c(oc4ccccc43)c(=O)n2-c2ccc(F)cc2)c1
Cc1oc2c(c1C(=O)Nc1ccc(F)c(F)c1)C1=NCCN1C=N2
CCC1CCCCN1Cc1c(O)ccc2c(=O)c(Oc3ccccc3Cl)c(C(F)(F)F)oc12 (configuration not stated)
CC(C)OCCCn1c(SCC(=O)c2ccccc2)nc2c(sc3ccccc32)c1=O
CC(C)(C)OC(=O)N1CCC(c2c(C(=O)N3CCc4ccccc4C3)cnn2-c2ccc(F)cc2)CC1
CCc1ccccc1OCCSc1nc(-c2cccs2)nc2cc(=O)[nH]n12
COc1cc(NC(=O)Cn2nc(-c3ccc(C)c(C)c3)ccc2=O)cc(OC)c1
CC(=O)c1ccc(NC(=O)COc2ccccc2-c2nc(-c3ccccc3)no2)cc1
COc1cccc(CNC(=O)CCC(=O)N2CC3CCCN3c3ccccc32)c1 (configuration not stated)
Cc1ccc(NC2=C(c3ccc(C(F)(F)F)cc3)C(=O)c3ccccc32)cc1F
Cc1ccc(S(=O)(=O)N2CCc3cc(C(=O)Nc4ccc(Cl)cc4C)ccc32)cc1
O=C1OC(C(=O)Nc2cccc(Br)c2)Cc2ccccc21 (configuration not stated)
Cc1ccc2ncc(C(=O)Nc3ccc(OC(F)(F)F)cc3)c(=O)n2c1
CCc1nc2onc(C)c2c(=O)n1CC(=O)O
CCOc1ccc(CCNC(=O)c2c(C)oc3ncn(C)c(=O)c23)cc1
O=C(c1ccc2c(c1)N(Cc1ccccc1F)C(=O)c1ccccc1S2(=O)=O)N1CCOCC1
CCOc1ccc(-c2cc3nc(C4CCN(C(=O)OC(C)(C)C)CC4)c(C(=O)Nc4ccc(C(=O)OC)cc4)cn3n2)cc1
Cc1ccc(Cn2c(CCCNC(=O)C3CCCCC3)nc3ccccc32)cc1
O=C(Nc1cccc2cccnc12)c1cccc2c(Br)cccc12
CCOc1ccc(N2CC(C)Cn3c2nc2c3c(=O)n(Cc3c(F)cccc3Cl)c(=O)n2C)cc1 (configuration not stated)
COC(=O)c1ccccc1NC(=O)c1ccc(COc2ccccc2Cl)o1
COC(=O)c1c(NC(=O)c2cc(=O)c3c(C)cc(C)cc3o2)sc2c1CCCC2
CSc1ccc(C2c3c(oc4ccccc4c3=O)C(=O)N2CCCN2CCOCC2)cc1 (configuration not stated)
Cc1cccc(Cn2c(=O)n(CCC(=O)NCCc3ccc(Cl)cc3)c(=O)c3sccc32)c1
COc1ccc(CNc2nc(-c3ccccc3)nn2C(=O)c2ccccc2OC)cc1
CCCN(CCC)C(=O)C(Cc1ccccc1)NS(=O)(=O)c1ccc2c(c1)c(=O)n(C)c(=O)n2C (configuration not stated)
CCC1=Nc2cc(C(=O)NCCCOC(C)C)ccc2Sc2ccc(C)cc21
COCCCNC(=O)c1c(NC(=O)c2cc(=O)c3cc(C)c(C)cc3o2)sc2c1CCCC2
CCOC(=O)c1c(NC(=O)/C=C/c2ccc(OC)cc2)sc2c1CCC(C)C2 (configuration not stated)
Cc1cc(C)cc(NS(=O)(=O)c2ccc3[nH]cc(C(=O)N4CCCCC4)c(=O)c3c2)c1
COc1cc(OC)c(OC)cc1/C=C/c1nc2ccccc2c(=O)n1-c1ccc(Br)c(C)c1
Cc1ccc(N(C)C(=O)C2CCN(S(=O)(=O)c3ccc4c(c3)CCCN4C(=O)C3CCC3)CC2)cc1
CCS(=O)(=O)N1CCC(n2c(C)nc3cccnc32)CC1
COc1ccc(-n2c(SC)nc3sc4c(c3c2=O)CCN(C(C)=O)C4)cc1
CCCN1CCN(CCCNC(=O)c2cnn(-c3ccc(C)cc3)c2-n2cccc2)CC1
CC(NC(=O)CCc1cn(Cc2ccccc2Cl)c2ccccc12)c1ccccc1 (configuration not stated)
COc1ccc(-c2nn(CC(=O)NC3CCCC3)c3c2cnc2ccc(F)cc23)cc1
O=C(NCCc1ccccc1)C(=O)NCC(c1ccco1)S(=O)(=O)c1ccccc1 (configuration not stated)
COc1ccc(C)cc1-n1c(-c2ccc(C)cc2)cc2c1CC(C)(C)CC2=O
O=C(NCc1ccc(F)cc1)c1ccc2nc(N3CCCCC3)sc2c1
